# PubChem BioAssay
# This is one part of the list. Calls of active or inactive are those of the source. Rule as the data show it, unless noted: active = binding response below about 74% or above about 130%; inactive = in between.
# Columns and labels:
# [1] = biological target: Regulator of G-protein signaling 16 (Homo sapiens) (UniProt O15492); experiment: modulators of RGS–Galpha-o binding, primary screen, biochemical, multiplexed beads, flow cytometry, RGS4/7/8/16/19 (AID 1504); conditions: multiplexed bead flow cytometry, measured here: RGS16 interaction, at 10 µM;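 also: fluorescently labeled Galpha-o bound to GDP with aluminium fluoride binding biotinylated RGS beads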
# [2] = biological target: Regulator of G-protein signaling 19 (Homo sapiens) (UniProt P49795); experiment: as above; conditions: multiplexed bead flow cytometry, measured here: RGS19 interaction, at 10 µM
# [3] = biological target: Regulator of G-protein signaling 7 (Homo sapiens) (UniProt P49802); experiment: as above; conditions: multiplexed bead flow cytometry, measured here: RGS7 interaction, at 10 µM
# [4] = biological target: Regulator of G-protein signaling 8 (Homo sapiens) (UniProt P57771); experiment: as above; conditions: multiplexed bead flow cytometry, measured here: RGS8 interaction, at 10 µM
# [5] = disruption of biotin probe capture by avidin, counter-screen for RGS protein interaction modulators, biochemical, flow cytometry, bead-based (AID 1783;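 active = inhibition above 50%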;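 as to inhibition: median green fluorescence of gated singlet beads compared with DMSO control wells; 0% = DMSO wells and 100% = complete loss of bead fluorescence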); conditions: streptavidin beads, fluorescein-biotin binding; at 10 µM, stronger effect = higher value
# [6] = biological target: Guanine nucleotide-binding protein G(o) subunit alpha (Homo sapiens) (UniProt P09471); experiment: RGS8-Galphao binding modulators, confirmation, biochemical, multiplexed bead flow cytometry, single concentration (AID 1836; in the data active = binding response below about 72% or above about 130%; inactive = in between;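 also: Galphao activated as GDP AlF4 complex before binding bead RGS8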); conditions: bead-based flow cytometry RGS8-Galphao binding, fluorescence; at 10 µM; actives lie on both sides
# Guanine nucleotide-binding protein G(o) subunit alpha (Homo sapiens), sequence (P09471 whole entry, looked up): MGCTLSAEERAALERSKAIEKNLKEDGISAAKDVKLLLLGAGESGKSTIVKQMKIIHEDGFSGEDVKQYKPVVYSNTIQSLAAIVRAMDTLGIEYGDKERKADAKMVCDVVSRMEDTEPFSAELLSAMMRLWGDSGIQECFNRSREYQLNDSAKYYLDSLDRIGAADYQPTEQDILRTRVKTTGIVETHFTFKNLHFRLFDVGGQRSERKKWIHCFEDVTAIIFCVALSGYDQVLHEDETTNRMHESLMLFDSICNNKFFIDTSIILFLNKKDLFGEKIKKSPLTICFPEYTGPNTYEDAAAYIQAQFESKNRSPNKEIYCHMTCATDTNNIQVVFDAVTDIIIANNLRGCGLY
# [7] = biological target: Guanine nucleotide-binding protein G(o) subunit alpha (Homo sapiens) (UniProt P09471); experiment: RGS7-Galphao binding modulators, confirmation, biochemical, multiplexed bead flow cytometry, single concentration (AID 1837; in the data active = response below about 75% or above about 130%; inactive = in between;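 also: fluorescent Galphao activated with GDP and aluminum fluoride binding bead-coupled RGS7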); conditions: bead-based flow cytometry RGS7-Galphao binding; at 10 µM; actives lie on both sides
# [8] = biological target: Regulator of G-protein signaling 16 (Homo sapiens) + Guanine nucleotide-binding protein G(o) subunit alpha (Homo sapiens) (UniProt O15492+P09471); experiment: modulators of RGS16-Galphao protein binding, confirmation, biochemical, single concentration, multiplexed bead flow cytometry (AID 1838; in the data active = response below about 74% or above about 130%; inactive = in between;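 also: Galphao activated as the GDP aluminium fluoride complex binding bead-coupled RGS16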); conditions: bead-based flow cytometry, at 10 µM, actives lie on both sides
# Regulator of G-protein signaling 16 (Homo sapiens) + Guanine nucleotide-binding protein G(o) subunit alpha (Homo sapiens), sequence (O15492 whole entry, looked up): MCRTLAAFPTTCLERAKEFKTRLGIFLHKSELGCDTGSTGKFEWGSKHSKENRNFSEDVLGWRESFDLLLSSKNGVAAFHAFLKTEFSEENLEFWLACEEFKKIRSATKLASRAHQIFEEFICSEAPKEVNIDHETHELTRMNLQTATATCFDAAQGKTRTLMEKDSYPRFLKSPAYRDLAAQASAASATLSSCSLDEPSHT
# Regulator of G-protein signaling 16 (Homo sapiens) + Guanine nucleotide-binding protein G(o) subunit alpha (Homo sapiens), sequence (P09471 whole entry, looked up): as the sequence (P09471 whole entry, looked up) above
# [9] = biological target: Guanine nucleotide-binding protein G(o) subunit alpha (Homo sapiens) (UniProt P09471); experiment: modulators of RGS4-Galphao protein binding, confirmation, biochemical, single concentration, multiplexed bead flow cytometry (AID 1840); conditions: at 10 µM, actives lie on both sides
# [10] = biological target: Guanine nucleotide-binding protein G(o) subunit alpha (Homo sapiens) + Regulator of G-protein signaling 19 (Homo sapiens) (UniProt P09471+P49795); experiment: regulators of RGS19-Galphao binding, confirmation, biochemical, single point, multiplexed bead flow cytometry (AID 1841; in the data active = response below about 50% or above about 160%; inactive = in between;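 also: 100% = no compound control and 0% = blank background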); conditions: bead-based flow cytometry RGS19-Galphao binding; at 10 µM; actives lie on both sides
# Guanine nucleotide-binding protein G(o) subunit alpha (Homo sapiens) + Regulator of G-protein signaling 19 (Homo sapiens), sequence (P09471 whole entry, looked up): as above
# Guanine nucleotide-binding protein G(o) subunit alpha (Homo sapiens) + Regulator of G-protein signaling 19 (Homo sapiens), sequence (P49795 whole entry, looked up): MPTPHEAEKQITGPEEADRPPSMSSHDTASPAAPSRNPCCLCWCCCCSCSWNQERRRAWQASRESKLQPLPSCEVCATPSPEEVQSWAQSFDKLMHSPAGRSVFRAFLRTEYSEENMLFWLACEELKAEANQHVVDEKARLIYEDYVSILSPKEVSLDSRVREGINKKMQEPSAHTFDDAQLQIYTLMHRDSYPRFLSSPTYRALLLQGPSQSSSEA
Structure (SMILES),RGS16–Galpha-o binding response [1] [%],RGS19–Galpha-o binding response [2] [%],RGS7–Galpha-o binding response [3] [%],RGS8–Galpha-o binding response [4] [%],inhibition [5],binding response (% of control) [6],response (percent of control binding) [7],response (% of control binding) [8],binding response (% of control) [9],response (percent of control binding) [10],outcome [5]
CCOc1ccc(NC(=O)CSc2nc3ccccc3c(=O)n2Cc2cccs2)cc1,-1.24,116,81.9,75.5,1.1% (inactive),101% (inactive),104% (inactive),104% (inactive),102% (inactive),102% (inactive),
O=C(Nc1cccc(-c2nc3ccccc3[nH]2)c1)c1ccc(C(=O)Nc2cccc(-c3nc4ccccc4[nH]3)c2)cc1,219,436,495,112,1% (inactive),104% (inactive),126% [activator] (active),131% [activator] (active),108% (inactive),217% (active),
COc1ccc(-c2nn(-c3ccccc3)cc2C(=O)Nc2nccs2)cc1OC,24.6,172,102,75,-2.4% (inactive),102% (inactive),99.8% (inactive),103% (inactive),101% (inactive),112% (inactive),
CN(CC(=O)NC1CCCCC1)S(=O)(=O)c1cccc2cccnc12,94.7,114,241,89.3,,,,,,,
O=c1[nH]c2ccccc2s1,23,148,88.2,79,-0.3% (inactive),103% (inactive),102% (inactive),101% (inactive),102% (inactive),99.2% (inactive),
CCn1c(CSCc2c(Cl)cccc2Cl)n[nH]c1=S,46.1,1140,-29.3,55.5,1.4% (inactive),89% (inactive),89.5% (inactive),88.1% (inactive),94.2% (inactive),83.5% (inactive),
CC(=O)N1CC[n+]2c(-c3ccc([N+](=O)[O-])cc3)csc21,12.8,114,102,63.1,-0.8% (inactive),80.5% (inactive),67.2% (active),58% (active),66.7% (active),62.5% (inactive),
CCCC(=O)N=c1sc2cccc(F)c2n1C,76.5,14800,18,37.2,,,,,,,
O=C(Nc1cccc(F)c1)c1coc(=O)c(Br)c1,100,108,45.3,80.8,-1.3% (inactive),110% (inactive),105% (inactive),109% (inactive),103% (inactive),118% (inactive),
O=C(Nc1ccccc1)c1cc2ccccc2[nH]1,13.8,-785,89.9,67.8,0.6% (inactive),105% (inactive),103% (inactive),106% (inactive),106% (inactive),99.5% (inactive),
O=C1CCC(=O)N(O)CCCCCNC(=O)CCC(=O)N(O)CCCCCNC(=O)CCC(=O)N(O)CCCCCN1,40.8,4280,-117,55.9,-0.3% (inactive),53.5% (active),59.4% (active),45.6% (active),61.5% (active),62.2% (inactive),
Cc1ccc(OCC(O)CN2CCN(CC(O)COc3ccc(C)cc3Cl)CC2)c(Cl)c1 (stereo unspecified),367,114,127,165,,,,,,,
O=C(Nc1ccc(-n2ccnc2P(=O)(O)c2ccccc2)cc1)c1ccccc1Br,143,394,152,105,,114% (inactive),135% [activator] (active),118% (inactive),129% [activator] (active),139% (inactive),inactive
COc1ccc(C(=O)NNc2cc(C)nc(NNC(=O)c3ccc(OC)cc3)n2)cc1,4.94,167,72.3,54,1.4% (inactive),108% (inactive),115% (inactive),111% (inactive),110% (inactive),107% (inactive),
Fc1cc(F)c2nc(Nc3nc4c(F)cccc4s3)sc2c1,192,-2.22,112,122,0% (inactive),103% (inactive),103% (inactive),103% (inactive),103% (inactive),107% (inactive),
CC(NC(=O)COC(=O)C1CCN(S(=O)(=O)c2ccccc2C(F)(F)F)CC1)c1ccccc1 (stereo unspecified),327,-23.1,115,148,-0.6% (inactive),98.3% (inactive),96.9% (inactive),99.8% (inactive),97.2% (inactive),97.7% (inactive),
COc1ccc(CCC(=O)OCC(=O)Nc2ccc(C)c(S(=O)(=O)N(C)C)c2)cc1,69.9,-376,45.2,57.7,2.5% (inactive),104% (inactive),104% (inactive),104% (inactive),103% (inactive),100% (inactive),
CCC(=O)Nc1c(S(=O)(=O)c2ccccc2)c2nc3ccccc3nc2n1Cc1ccccc1,13.9,285,87.2,70.1,-0.3% (inactive),103% (inactive),99.2% (inactive),104% (inactive),103% (inactive),101% (inactive),
CCOC(=O)c1oc2c(CN3CCN(C)CC3)c(O)ccc2c(=O)c1-c1ccc(Br)cc1,142,79.7,318,107,-0.6% (inactive),97.5% (inactive),95.5% (inactive),98.4% (inactive),96.9% (inactive),92.8% (inactive),

Structure (SMILES),RGS16–Galpha-o binding response [1] [%],RGS19–Galpha-o binding response [2] [%],RGS7–Galpha-o binding response [3] [%],RGS8–Galpha-o binding response [4] [%],inhibition [5],binding response (% of control) [6],response (percent of control binding) [7],response (% of control binding) [8],binding response (% of control) [9],response (percent of control binding) [10],outcome [5]
CCN(CC)CCOc1ccc2c(c1)C(=NNC(=O)c1ccccn1)c1cc(OCCN(CC)CC)ccc1-2,203,146,216,154,,,,,,,
C=CCn1c(Cn2nnc3ccccc32)nnc1SCC(=O)N/N=C/c1cc(Br)cc(OC)c1O,-35.2,144,-19.4,5.17,,,,,,,
O=C(NCc1ccc(F)cc1)C1CCC(CNc2c(N3CCOCC3)c(=O)c2=O)CC1 (stereo unspecified),3.97,357,-657,8.33,0% (inactive),101% (inactive),100% (inactive),98.7% (inactive),101% (inactive),98.1% (inactive),
Oc1ccc(N=Nc2nccs2)c(O)c1,-16.2,158,270,6.26,-1.7% (inactive),99% (inactive),96.5% (inactive),97.6% (inactive),98.7% (inactive),99.6% (inactive),
COc1ccc(C(=O)COC(=O)c2ccc3ccccc3n2)cc1,-0.98,167,39,28.9,-1% (inactive),95.5% (inactive),86.7% (inactive),95.4% (inactive),92.6% (inactive),93.7% (inactive),
CCOc1ccccc1NC(=O)c1cc(S(=O)(=O)N2CCC3(CC2)OCCO3)ccc1F,4.15,139,15.2,33,,,,,,,
O=C(CN1CCOCC1)Nc1ccccc1,297,103,112,145,2.3% (inactive),97.1% (inactive),92.3% (inactive),94.4% (inactive),97.7% (inactive),97.1% (inactive),
Cc1ccccc1NC(=S)N(CCCN1CCOCC1)Cc1cccs1,181,80,106,118,2.8% (inactive),104% (inactive),102% (inactive),104% (inactive),102% (inactive),107% (inactive),
CCCC(=O)n1nc(-c2ccccc2)nc1N,14.9,-92.7,23.4,20.9,,,,,,,
CN1CCN(C(CNS(=O)(=O)c2cccs2)c2cccnc2)CC1 (stereo unspecified),-5.62,168,-9.98,10.6,,,,,,,
N#Cc1nc(COc2ccc(-c3ccccc3)cc2)oc1NCc1cccnc1,0,78.7,202,167,6.8% (inactive),156% [activator] (active),517% [activator] (active),364% [activator] (active),376% [activator] (active),565% (active),
CCC(=O)N1CCC(C(N)=O)(N2CCCCC2)CC1,417,90.3,161,163,2% (inactive),93.5% (inactive),90.7% (inactive),94.8% (inactive),94.8% (inactive),88.3% (inactive),
Cc1cccc(S(=O)(=O)CC(=O)Nc2nc(-c3ccccc3)cs2)c1,239,101,130,118,1.7% (inactive),101% (inactive),106% (inactive),98.5% (inactive),103% (inactive),105% (inactive),
COc1ccccc1-n1c(-c2cc(-c3ccco3)[nH]n2)n[nH]c1=S,-1.14,531,-527,6.3,0.5% (inactive),83.6% (inactive),99.5% (inactive),82.6% (inactive),98.3% (inactive),68.6% (inactive),
Cc1cc(C)cc(N(CC(=O)Nc2c(C)n(C)n(-c3ccccc3)c2=O)S(C)(=O)=O)c1,-28.4,156,-21.3,1.54,-0.5% (inactive),104% (inactive),104% (inactive),108% (inactive),103% (inactive),108% (inactive),
CCCC1C(c2ccccc2)C(C#N)(C#N)C2(C#N)CC1(N)NC2=O (stereo unspecified),178,474,152,116,0.8% (inactive),103% (inactive),105% (inactive),102% (inactive),103% (inactive),105% (inactive),
CCCn1nnnc1NC(=O)COc1ccc(Cl)cc1C,2.27,-359,17.1,11.9,,,,,,,
COCCNC(=S)N/N=C/c1c(C)[nH]c2ccccc12,153,993,142,105,0.1% (inactive),105% (inactive),212% [activator] (active),134% [activator] (active),161% [activator] (active),225% (active),
CN(C)CCNC(=O)/C(=C/c1cccc([N+](=O)[O-])c1)NC(=O)c1ccccc1,219,-55.8,113,124,-1.3% (inactive),103% (inactive),105% (inactive),101% (inactive),104% (inactive),91.3% (inactive),
